Source: PubChem BioAssay (NCATS)
Records with an inconclusive call do not appear. Entries that show only a call come without a potency. The source made the active and inactive calls. Calls follow the shape of the dose curve; as a rule, active = well fitted inhibition curve with a large enough effect in the signal ratio, with a control signal flat (not every such curve was filed as active); inconclusive = small, poorly fitted or top-dose-only effect, or effect the other way, or a change in a side signal; inactive = flat fitted curve, though single readings scatter; the % refers to the signal ratio.

assay: qHTS Assay for Identification of Small Molecule Antagonists for NFkB Signaling Pathway (AID 895); settings: NFkB beta-lactamase reporter cells, FRET ratio 460/530, stimulated with 10 pM TNF alpha; series mostly up to 38.3 µM
Protocol: NIH Molecular Libraries Screening Centers Network [MLSCN]
NIH Chemical Genomics Center [NCGC]
The TNF alpha/NFkB signaling pathway was assayed in NFkB-bla cells (Invitrogen), a ME-180 cervical carcinoma line containing a stably integrated beta-lactamase reporter gene controlled by a NFkB response element. […] The assay was screened at the EC50 of TNF alpha activation to identify inhibitors of TNF alpha/NFkB signaling.
NCGC Assay Protocol Summary:
Cells were trypsinized, washed in assay medium (AM, OPTI MEM with 0.5% fetal bovine serum, 0.1 mM nonessential amino acids, 1 mM sodium pyruvate, 10mM HEPES pH 7.3, 100U/ml penicillin, and 100 ug/ml streptomycin) and plated at 1000 cells/5 uL/well into black clear-bottom 1536 well plates. After an overnight incubation at 37 C and 5% CO2, 23 nL of compound were delivered by a pin tool, 1 uL of TNF alpha (10 pM final concentration in AM) was added and plates were incubated at 37 C for 5 hrs. One uL of LiveBLAzerTM detector mix (Invitrogen) was added, the plates incubated at room temperature for 2 hrs, and fluorescence intensity at 460 and 530 nm emission was measured at 405 nm excitation by an Envision (Perkin Elmer).
Potency is read from the fitted curve at half-maximal effect.

Row | Compound | Potency
1 | CCCOc1ccccc1-c1nc2n[nH]nc2c(=O)[nH]1 | inactive
2 | CN1CCN(C2=Nc3ccccc3Oc3ccc(Cl)cc32)CC1 | inactive
3 | Cc1nc2c([nH]1)c(=O)n(C)c(=O)n2Cc1ccco1 | 0.0631 µM (active)
4 | CC(=O)Nc1nnc(S(N)(=O)=O)s1 | inactive
5 | CCN(CC)CC(=O)Nc1c(C)cccc1C | inactive
6 | Cc1nc2sccn2c(=O)c1CCN1CCC(=C(c2ccc(F)cc2)c2ccc(F)cc2)CC1 | 5.01 µM (active)
7 | O=c1[nH]c(=O)n([C@H]2C[C@H](O)[C@@H](CO)O2)cc1Br | inactive
8 | O=C(O)CN(CCOCCOCCN(CC(=O)O)CC(=O)O)CC(=O)O | inactive
9 | CCN(CC)CCNC(=O)c1cc(S(C)(=O)=O)ccc1OC | inactive
10 | COc1cc2c(cc1OC)-c1cc(=Nc3c(C)cc(C)cc3C)n(C)c(=O)n1CC2 | 5.62 µM (active)
11 | NC(=O)N1c2ccccc2C=Cc2ccccc21 | inactive
12 | C[n+]1cc2c3c(ccc2c2ccc4cc5c(cc4c21)OCO5)OCO3 | 10 µM (active)
13 | Brc1c(NC2=NCCN2)ccc2nccnc12 | inactive
14 | CC(=O)Oc1cc(C(C)C)c(OCCN(C)C)cc1C | inactive
15 | CN(C)C(=O)Oc1cccc([N+](C)(C)C)c1 | inactive
16 | N[C@@H](COP(=O)(O)O)C(=O)O | inactive
17 | C[C@]12CCC(=O)C=C1CC[C@@H]1[C@@H]2C(=O)C[C@@]2(C)[C@H]1CC[C@]2(O)C(=O)CO | inactive
18 | CCC(=O)c1ccc2c(c1)N(CCCN(C)C)c1ccccc1S2 | inactive
19 | Cc1nc2ccccn2c(=O)c1CCN1CCC(C(=O)c2ccc(F)cc2)CC1 | inactive
20 | CCc1cccc(N(C)C(N)=Nc2cccc3ccccc23)c1 | inactive
21 | CC[N+](C)(C)c1cccc(O)c1 | inactive
22 | Cc1ccc(=O)n(-c2ccccc2)c1 | inactive
